Twelve compounds from PubChem BioAssay can be followed below.

The structures appear in SMILES notation. The source made the active and inactive calls.

Assay [1] deals with Plasmodium falciparum Sir2 (PF13_0152, Sir2A). The assay can be described thus: Plasmodium falciparum Sir2A binding compounds – biochemical, small-molecule microarray, 635 nm fluorescence, primary screen (AID 1098).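 Also: score merges spot fluorescence intensity with its signal-to-noise ratio.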 The conditions noted are these: fluorescence 635 nm, higher = more signal.
Assay [2] can be described thus: probe aDKK1 binding to arrayed compounds – biochemical, biotinylated probe, 635/667 nm fluorescence, primary screen (AID 1099).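 Also: score merges 667nm spot fluorescence with signal to noise across triplicate slides; reference of the scale not given here.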 As to conditions: small-molecule microarray, higher = more signal.
A short description of assay [3]: probe aCHRDL2 binding to arrayed compounds – biochemical, biotinylated probe, 635/667 nm fluorescence, primary screen (AID 1100). The conditions noted are these: small-molecule microarray, higher = more signal.
A short description of assay [4]: change in splice reporter luminescence, either direction, cell-based, HEK293, spliceosome inhibition project, primary screen (AID 1101).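 Also: HEK293 cells carrying a splicing-competent luciferase reporter gene; test concentration not given here.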 The conditions noted are these: HEK293 splicing luciferase reporter, 24 h, higher = more signal, called active from +8 up or from −8 down. A general note: A reporter such as luciferase makes a cellular process visible.
The target in assay [5] is Fibroblast growth factor 10 (Homo sapiens) (UniProt O15520). The assay can be described thus: compounds binding fibroblast growth factor 10 – biochemical, small-molecule microarray, 635 nm fluorescence, primary screen (AID 1102). As to conditions: FGF10 binding, fluorescence 635 nm, higher = more signal.
Chain of Fibroblast growth factor 10 (Homo sapiens) (O15520 whole entry, looked up): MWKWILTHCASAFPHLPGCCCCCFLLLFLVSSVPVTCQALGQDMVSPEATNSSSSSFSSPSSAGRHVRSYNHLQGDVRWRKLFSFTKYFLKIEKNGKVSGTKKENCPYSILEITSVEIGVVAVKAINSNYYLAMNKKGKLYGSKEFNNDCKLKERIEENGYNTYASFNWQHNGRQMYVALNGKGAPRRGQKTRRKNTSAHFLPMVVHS
Assay [6] relates to glycogen synthase kinase-3 (GSK3A per assay name; protocol says GSK3B). Kind of assay: compounds binding glycogen synthase kinase-3 – biochemical, small-molecule microarray, 635 nm fluorescence, GSK3A, primary screen (AID 1103). Also: the record names both GSK3A and GSK3B. The conditions noted are these: fluorescence 635 nm, higher = more signal.
The target of assay [7] is Epidermal growth factor receptor (Homo sapiens) (UniProt P00533). The assay can be described thus: compounds binding epidermal growth factor receptor – biochemical, small-molecule microarray, 635 nm fluorescence, primary screen (AID 1104).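 Also: score merges 667 nm emission intensity with spot signal to noise over triplicate slides.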 As to conditions: EGFR binding, higher = more signal.
Chain of Epidermal growth factor receptor (Homo sapiens) (P00533 whole entry, looked up): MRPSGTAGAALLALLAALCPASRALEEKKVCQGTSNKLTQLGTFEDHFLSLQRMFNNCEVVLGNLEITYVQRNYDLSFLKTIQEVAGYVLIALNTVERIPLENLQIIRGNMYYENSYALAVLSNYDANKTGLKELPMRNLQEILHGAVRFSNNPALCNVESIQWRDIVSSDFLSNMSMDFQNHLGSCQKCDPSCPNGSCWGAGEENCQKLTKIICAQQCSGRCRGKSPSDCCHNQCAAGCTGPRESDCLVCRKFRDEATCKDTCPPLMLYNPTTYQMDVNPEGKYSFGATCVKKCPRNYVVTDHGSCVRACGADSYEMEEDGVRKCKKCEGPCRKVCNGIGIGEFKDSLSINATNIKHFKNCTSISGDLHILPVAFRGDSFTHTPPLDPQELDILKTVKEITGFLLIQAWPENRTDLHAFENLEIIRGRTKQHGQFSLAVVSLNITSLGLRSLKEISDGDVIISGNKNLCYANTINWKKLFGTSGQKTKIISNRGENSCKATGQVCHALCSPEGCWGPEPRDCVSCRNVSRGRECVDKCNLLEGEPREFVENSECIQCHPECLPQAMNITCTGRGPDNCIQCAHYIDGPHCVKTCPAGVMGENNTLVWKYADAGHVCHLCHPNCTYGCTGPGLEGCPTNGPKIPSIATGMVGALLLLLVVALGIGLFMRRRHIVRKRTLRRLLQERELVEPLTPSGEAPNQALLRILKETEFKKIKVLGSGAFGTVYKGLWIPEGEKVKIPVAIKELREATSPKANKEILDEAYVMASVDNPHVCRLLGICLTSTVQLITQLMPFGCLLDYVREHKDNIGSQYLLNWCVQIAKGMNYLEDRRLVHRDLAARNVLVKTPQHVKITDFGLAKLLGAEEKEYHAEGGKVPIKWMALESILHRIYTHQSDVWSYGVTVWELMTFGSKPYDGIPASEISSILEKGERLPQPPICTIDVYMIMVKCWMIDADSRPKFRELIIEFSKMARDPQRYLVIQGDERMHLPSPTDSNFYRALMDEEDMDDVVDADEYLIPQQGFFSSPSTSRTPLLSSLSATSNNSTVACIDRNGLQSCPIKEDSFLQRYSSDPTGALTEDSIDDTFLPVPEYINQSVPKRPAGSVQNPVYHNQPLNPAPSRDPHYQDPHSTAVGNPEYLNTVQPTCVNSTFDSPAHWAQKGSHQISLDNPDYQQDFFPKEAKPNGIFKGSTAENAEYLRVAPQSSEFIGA
The target of assay [8] is Follistatin-related protein 3 (Homo sapiens) (UniProt O95633). The assay can be described thus: compounds binding follistatin-related protein 3 – biochemical, small-molecule microarray, 635 nm fluorescence, primary screen (AID 1105).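 Also: score merges emission near 667 nm and signal to noise per printed spot across three slides.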 As to conditions: FSTL3 binding, higher = more signal.
Chain of Follistatin-related protein 3 (Homo sapiens) (O95633 whole entry, looked up): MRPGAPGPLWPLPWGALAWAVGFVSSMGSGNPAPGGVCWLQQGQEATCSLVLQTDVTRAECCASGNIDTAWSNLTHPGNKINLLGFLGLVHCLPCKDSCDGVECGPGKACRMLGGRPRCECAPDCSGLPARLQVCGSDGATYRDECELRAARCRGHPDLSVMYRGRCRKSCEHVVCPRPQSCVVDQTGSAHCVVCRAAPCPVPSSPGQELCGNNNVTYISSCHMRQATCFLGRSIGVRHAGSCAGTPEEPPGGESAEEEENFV
Assay [9] concerns the target Dickkopf-related protein 1 (Homo sapiens) (UniProt O94907). Kind of assay: small molecules binding DKK1 protein – biochemical, small-molecule microarray, 635 nm fluorescence scan, primary screen (AID 1106).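 Also: score merges emission near 667 nm with signal to noise over three replicate slides.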 As to conditions: higher = more signal.
For assay [10], the system named is Inhibin beta A chain (activin A). Kind of assay: small molecules binding activin A – biochemical, small-molecule microarray, 635 nm fluorescence scan, primary screen (AID 1107).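 Also: mouse activin A protein probed at 4.33 µg/mL on printed slides; score merges bound-protein fluorescence near 667 nm with spot signal-to-noise.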 The conditions noted are these: INHBA, higher = more signal.

Chain of Dickkopf-related protein 1 (Homo sapiens) (O94907 whole entry, looked up): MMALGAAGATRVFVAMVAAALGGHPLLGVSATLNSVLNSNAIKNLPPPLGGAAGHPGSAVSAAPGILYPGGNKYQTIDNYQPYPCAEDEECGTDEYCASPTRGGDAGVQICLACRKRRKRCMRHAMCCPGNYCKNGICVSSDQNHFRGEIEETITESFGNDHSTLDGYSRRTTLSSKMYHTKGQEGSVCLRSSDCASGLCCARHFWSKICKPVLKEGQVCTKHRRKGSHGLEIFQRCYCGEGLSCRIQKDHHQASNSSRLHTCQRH

Turning to `CCOC(=O)CCN1C(=O)[C@H]2[C@H]3[C@H](O)[C@H](O)CC(=NOCC=C(C)CCC=C(C)C)[C@H]3CC[C@H]2C1=O`, the composite z-score in [1] was -0.319; in [2], 0.28; in assay [3] it was -0.154; in [5], 0.245; in assay [6] it was -0.709; in [7], 0.52. Moreover, the composite z-score in [8] is -0.789; in assay [9] it was -0.185; in assay [10], -1.82. Besides, in [4], the z-score is 0.0511 (inactive).

Regarding `CCN(CC)CC(O)CN1CCCCc2nc(C)c(C)cc21` (stereo not given), the composite z-score in assay [1] is -0.145; in assay [2], -0.33; in [3] it was -0.485; in assay [5], 0.507; in [6] it was 0.709; in assay [7], 0.256. The composite z-score in assay [8] amounted to 0.42; in [9], 0.701; in assay [10] it was 0.29. In assay [4], the z-score is -1.7 (inactive).

Consider `COC(=O)[C@H](C)NC(=O)CCC1CC(OC(=O)NCCc2ccc(F)cc2)CC2(CCCC(COC(=O)NCC3CCCCC3)O2)O1` (stereo not given in full), for which the composite z-score in assay [1] is 0.662; in assay [2], -0.262; in assay [3], -0.446; in assay [5] it was 0.938; in assay [6], 1.23; in assay [7], 0.501. The composite z-score in assay [8] is 1.08; in assay [9] it was 0.678; in assay [10], 0.0532. Also, in [4], the z-score is -0.863 (inactive).

For `COc1cccc([C@H](O)Cn2cc(-c3ccc(CON=C(C)C)cc3)nn2)c1`, the composite z-score in [1] is -0.548; in assay [2], -0.122; in assay [3] it was -0.0514; in [5], 0.155; in [6], -0.559; in [7], -0.392. Moreover, the composite z-score in [8] was -0.549; in assay [9], -0.115; in assay [10], 0.575. In addition, in assay [4], the z-score was 0.62 (inactive).

Regarding `CCOC(=O)[C@H](CC(C)C)NC(=O)CCC1CC(OC(=O)NCc2ccc3c(c2)OCO3)CC2(CCCC(COC(=O)NCCOC)O2)O1` (stereo not given in full), the composite z-score in [1] was 0.622; in assay [2], -0.27; in assay [3], -0.261; in [5], 0.495; in assay [6], 0.627; in assay [7] it was 0.184. Also, the composite z-score is 0.864 in assay [8], 0.336 in assay [9] and 0.637 in assay [10]. In addition, in [4], the z-score is -0.191 (inactive).

With `CC(C)(C)N1C(=O)[C@H]2[C@H]3[C@H](O)[C@H](O)CC(=NNC(=O)OCc4ccccc4)[C@H]3CC[C@H]2C1=O`, the composite z-score in [1] was -0.195; in assay [2], 0.0773; in assay [3] it was -0.525; in [5], 0.72; in assay [6], 0.792; in assay [7], 0.208. Further, the composite z-score in assay [8] is 0.889; in assay [9] it was 0.608; in assay [10], -1.06. In assay [4], the z-score was -0.422 (inactive).

Take `COc1ccc(COC(=O)NN=C2C[C@@H](O)[C@@H](O)[C@@H]3[C@@H]4C(=O)N(C[C@@H]5CCCO5)C(=O)[C@@H]4CC[C@@H]23)cc1`: the composite z-score is 1.06 in assay [1]; -0.288 in assay [2]; -0.241 in assay [3]; 1.01 in [5]; 0.0003 in assay [6]; -0.127 in assay [7]. Besides, the figures for the composite z-score in assay [8], in assay [9] and in assay [10] were -0.139, 0.0237 and 0.203, respectively. Besides, the z-score in assay [4] was -0.00678 (inactive).

Turning to `CCCCOC(OCCCC)C(O)CSc1ccc2ccccc2c1` (stereo not given), the composite z-score in assay [1] was 0.302; in assay [2] it was 0.166; in assay [3] it was -0.392; in assay [5], 0.379; in [6], 0.68; in [7], 0.549. Besides, the composite z-score in [8] worked out at 0.589; in assay [9], 0.486; in assay [10], 0.251. In addition, the z-score in assay [4] is -0.0185 (inactive).

Regarding `COc1ccc(O[C@H]2C=C[C@@H](c3ccccc3)O[C@@H]2COC(=O)NCc2cccc3ccccc23)cc1`, the composite z-score is -0.101 in [1]; 0.0187 in assay [2]; 0.173 in assay [3]; 0.0748 in [5]; -0.131 in assay [6]; -0.168 in [7]. Further, the composite z-score came to 0.1 in [8], 0.269 in assay [9] and 0.763 in assay [10]. Moreover, the z-score in assay [4] is -0.134 (inactive).

`COCOc1ccc(Br)cc1C(=O)C=Cc1ccc2c(c1)OCO2`: the composite z-score was -0.0162 in assay [1]; -0.304 in assay [2]; -0.662 in assay [3]; 0.59 in [5]; -0.207 in [6]; 0.524 in assay [7]. Besides, the composite z-score in assay [8] worked out at 0.679; in assay [9] it was 0.665; in assay [10], 1.22. In assay [4], the z-score is -0.838 (inactive).

As for `CO[C@@H]1C=CCC(=O)N[C@@H](C)C(=O)OC[C@@H](OC)[C@H](C)C=CCC(=O)OC[C@H]1C`, the composite z-score in assay [1] was 1.27; in assay [2], -0.266; in [3], -1.14; in [5] it was 0.656; in assay [6], 0.808; in assay [7], 1.07. For the same compound, the composite z-score in assay [8] came out at 1.53; in assay [9] it was 1.35; in [10], 1.77. Moreover, the z-score in assay [4] was 0.175 (inactive).

Consider `CC(CCN1CCCc2nc(C)c(C)cc21)=NOC[C@@H](C)[C@H](OCc1ccccc1)C(C)C`, for which the composite z-score in [1] is -0.438; in assay [2], -0.359; in assay [3], -0.623; in [5], -0.569; in assay [6] it was -0.715; in [7] it was -0.771. Besides, the composite z-score in assay [8] is -0.413; in assay [9] it was -0.265; in [10], 0.356. Besides, the z-score in assay [4] is -0.81 (inactive).
